According to PubChem BioAssay (NCATS):
A number with no mark means an inactive call. Inconclusive results are not listed. A call without a number means that no potency is given here. Calls of active or inactive are those of the source. The call rests on the fitted dose curve; in most records, active means well fitted curve in the direction sought with a large enough effect; inconclusive means small, poorly fitted or top-dose-only effect, or another doubt; inactive means no such curve, though single readings can be large; an effect the other way counts as inactive or inconclusive.

Experiments:
[1] = system: Zika virus NS2B-NS3 protease (linked construct); assay: Primary screen NINDS Rhodamine qHTS for Zika virus inhibitors (AID 1347160); conditions: outcome: dose series up to 57.1 µM unless noted; further: nearly all actives have a fitted effect of over 55% in size
Procedure, shortened: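 Aprotinin served as in-plate control. Conditions: 25 nM linked NS2B-NS3, pH 8.0 Tris buffer, titrated compounds, 15 min preincubation and 15 min reaction with 1.5 microM Rhod110 substrate at room temperature.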

[2] = qHTS to identify inhibitors of the type 1 interferon - major histocompatibility complex class I in skeletal muscle: primary screen against the NCATS Pharmaceutical Collection (AID 1347407);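 further: luminescence of HiBiT knocked into endogenous HLA-B as interferon-induced MHC class I level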
Procedure, shortened: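 Immortalized human myoblasts (C25cl48) with HiBiT knocked into endogenous HLA-B*08:01 were stimulated with 4.0 ng/ml IFN-beta and treated with compounds ([…] top 46 uM) for 24 hrs at 37 C. HiBiT lytic luminescence read.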

[3] = molecular target: Protein phosphatase 1D (Homo sapiens) (UniProt O15297); assay: RapidFire Mass Spectrometry qHTS Assay for Modulators of WT P53-Induced Phosphatase 1 (WIP1) (AID 1347424); further: series mostly up to about 63 µM
Procedure, shortened: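 RapidFire MS readout of dephosphorylated VEPPL-S-QETFS product, with 1 uM isotope-labelled peptide standard. Reaction: 10 nM WIP1, 2 uM phosphopeptide substrate, 5 min, room temperature, after 1 h compound preincubation; stopped with 0.5% formic acid.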

[4] = molecular target: Protein phosphatase 1D (Homo sapiens) (UniProt O15297); assay: Rhodamine-PBP qHTS Assay for Modulators of WT P53-Induced Phosphatase 1 (WIP1) (AID 1347425)
Procedure, shortened: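 Read-out: Rhodamine-PBP fluorescence (ex 525/em 598 nm) for released Pi, read each minute for 11 min after adding 10 uM VEPPL-pS-QETFS; signal taken as f1 minus pre-substrate f0. Enzyme 5 nM WIP1 with 1 hr room-temperature compound preincubation.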

[5] = Primary qHTS for inhibitors of La Crosse Virus (LACV) - induced cell death in SH-SY5Y cells (AID 1508616);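 further: top concentration of the series differs between compounds; higher means more rescue of cells from virus-induced death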
Procedure, shortened: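 Cytopathicity rescue screen: compounds pinned onto SH-SY5Y cells, which are then infected with LACV (MOI 0.01) and held 6 days at 37C. Percent activity is scaled between infected DMSO control and uninfected DMSO control.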

[6] = molecular target: Calcium and integrin-binding protein 1 (Homo sapiens) (UniProt Q99828); assay: Primary qHTS for Identification of Calcium Integrin Binding Protein 1 (CIB1) Competitor (AID 1508620);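 further: GST tagged CIB1 binding a fluorescein labelled alphaIIb integrin peptide tracer; top concentration of the series differs between compounds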
Procedure, shortened: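 Fluorescence polarization competition: GST-tagged CIB1 (1 uM final) preincubated with compound 15 min at room temperature, then FITC-labelled alphaIIb peptide (100 nM final) added. After 15 min at room temperature, polarization read at Ex 480/Em 540.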

[7] = Confirmatory screen NINDS Rhodamine qHTS for Zika virus inhibitors (AID 1347161); further: potency means the concentration at half of the fitted maximal effect; nearly all actives have a fitted effect of over 60% in size
Procedure, shortened: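 Purified NS2B-NS3 protease with the NS2B hydrophilic domain joined by a flexible linker (25 nM) in 10 mM Tris-HCl pH 8.0, 0.01% Tween 20, preincubated 15 min at RT with compound; Rhodamine110 peptide substrate 1.5 µM; fluorescence change over 15 min; 4-parameter Hill fit.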

[8] = system: Zika virus NS2B-NS3 protease (linked); assay: 384 well plate NINDS AMC confirmatory qHTS for Zika virus inhibitors (AID 1347163);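 further: linked protease at 5 30 or 60 nM final depending on run; fluorescence of AMC released from Ac-VKTGKR-AMC peptide cleaved by the protease; top concentration of the series differs between compounds; nearly all actives have a fitted effect of over 50% in size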
Procedure, shortened: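 Enzyme (5, 30 or 60 nM final) first met test compounds for ~15 min. The AMC-tagged peptide Ac-VKTGKR-AMC followed at 30 microM. Fluorescence was then recorded at 25 min and scaled against no-enzyme and no-inhibitor wells.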

[9] = system: Zika virus NS2B-NS3 protease (linked construct); assay: 384 well plate NINDS Rhodamine confirmatory qHTS for Zika virus inhibitors (AID 1347164); conditions: rhodamine-110 peptide substrate fluorescence;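 further: fluorescence from protease cleavage of Ac-LKRR-rhodamine 110 substrate; potency means the concentration at half of the fitted maximal effect; nearly all actives have a fitted effect of over 65% in size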
Procedure, shortened: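 Linked NS2B-NS3 protease (final 5, 30 or 60 nM) preincubated ~15 minutes with compounds, then 10 microM Ac-LKRR-Rhodamine 110 added. Fluorescence (485/538 nm) read after 25 minutes at room temperature, normalized to no-enzyme and no-inhibitor controls.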

[10] = Vero cells viability qHTS for Zika virus inhibitors (AID 1347167)
Procedure, shortened: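 qHTS titration; 24-48 h compound exposure, 37 degrees C/5% CO2; DMEM, 4% FBS; CellTiter Glo ATP luminescence.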

[11] = molecular target: Lysine-specific demethylase 5B (Homo sapiens) (UniProt Q9UGL1); assay: Optimization screen for KDM5B Histone Demethylases FDH coupled qHTS against the LOPAC library (AID 1347166)
Procedure, shortened: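 KDM5BDeltaAP (200nM final) in 50mM HEPES pH 7.5, 0.01% Tween-20 was preincubated with compound for 10 min at room temperature. A substrate mix of 12.5uM H3K4Me3, 25uM a-ketoglutarate, ascorbate, Fe2+, NAD+ and formaldehyde dehydrogenase was then added. NADH fluorescence (340/450 nm) was read initially and after 30 min.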

[12] = qHTS to identify inhibitors of the type 1 interferon - major histocompatibility complex class I in skeletal muscle: primary screen against the NCATS LOPAC collection (AID 1347405);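 further: lytic HiBiT luminescence reporting HLA-B protein level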
Procedure, shortened: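 HLA-B HiBiT myoblasts, IFN-b 4 ng/ml, dexamethasone-free medium; compounds 7-pt 1:4.3 titration, top 46 uM final; 24 h at 37 C; Nano-Glo HiBiT lytic reagent, 10 min RT, luminescence.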

[13] = qHTS for inhibitors of adenylyl cyclases using a fission yeast platform: a pilot screen against the NCATS LOPAC library (AID 1347410)
Procedure, shortened: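 S. pombe CHP2027 (AC9-GNAS-PDE4D2) carrying PKA-repressed fbp1-GFP, incubated 18 h at 30C in EMM with LOPAC compounds at up to 57 uM. GFP gain-of-signal read by laser scanning cytometry; DMSO negative control.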

[14] = Validation qHTS assay for inhibitors of Activation Induced Cytidine Deaminase (AID): UDG Counterscreen signal (AID 1347427)
Procedure, shortened: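 Fluorescence at 560 nm excitation, 665 nm emission reports UDG signal after 250 mM NaOH (2x) addition and 30 min. Enzymes (AID 1 uM, UDG 2 U/mL, at 4/3x) preincubated 10 min with compound, then 4 h with 4x 250 nM DJC20/DJC23 substrate at room temperature.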

[15] = molecular target: Single-stranded DNA cytosine deaminase (Homo sapiens) (UniProt Q9GZX7); assay: Validation qHTS assay for inhibitors of Activation Induced Cytidine Deaminase (AID): AID signal (AID 1347429)
Procedure, shortened: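 AID+UDG coupled FRET deamination; cpds up to 114 uM final; DJC20/DJC23 substrate, 4 hr RT; NaOH stop, 30 min RT; read Ex 540/Em 590.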

[16] = molecular target: Calcium and integrin-binding protein 1 (Homo sapiens) (UniProt Q99828); assay: Validation qHTS for Identification of Calcium Integrin Binding protein 1 (CIB1) Competitor (AID 1508618)
Procedure, shortened: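 CIB1-GST (1 uM final) in 5 mM HEPES pH 7.4, 125 mM NaCl, 5 mM CaCl2, 0.01% Tween20 was preincubated 15 min at room temperature with compound (up to 114 uM), then FITC-alphaIIb peptide (100 nM) added for 15 min; fluorescence polarization read.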

[17] = Tertiary RLuc qRT-PCR qHTS assay for Zika virus inhibitors (AID 1347169); further: potency means the concentration at half of the fitted maximal effect; nearly all actives have a fitted effect of over 55% in size
Procedure, shortened: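 Vero cells (1,000/well) infected with recombinant ZIKV-RLuc (Cambodian) at MOI 1-2 after compound addition, 48-72 hrs at 37 degrees C. Live-cell Renilla luciferase substrate added; luminescence read after 1-1.5 hrs.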

[18] = qHTS to identify inhibitors of the type 1 interferon - major histocompatibility complex class I in skeletal muscle: primary screen against the NCATS Mechanism Interrogation Plate v5.0 (MIPE) Libary (AID 1347411); further: nearly all actives have a fitted effect of over 65% in size
Procedure, shortened: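 HLA-B HiBit myoblasts, dexamethasone-free medium + 4 ng/ml IFN-b, 24 h compound, 11-pt 1:3 from 46 uM final. Readout: Nano-Glo HiBiT lytic luminescence after 10 min lysis, RT.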

Sequence of Lysine-specific demethylase 5B (Homo sapiens) (Q9UGL1 whole entry, looked up): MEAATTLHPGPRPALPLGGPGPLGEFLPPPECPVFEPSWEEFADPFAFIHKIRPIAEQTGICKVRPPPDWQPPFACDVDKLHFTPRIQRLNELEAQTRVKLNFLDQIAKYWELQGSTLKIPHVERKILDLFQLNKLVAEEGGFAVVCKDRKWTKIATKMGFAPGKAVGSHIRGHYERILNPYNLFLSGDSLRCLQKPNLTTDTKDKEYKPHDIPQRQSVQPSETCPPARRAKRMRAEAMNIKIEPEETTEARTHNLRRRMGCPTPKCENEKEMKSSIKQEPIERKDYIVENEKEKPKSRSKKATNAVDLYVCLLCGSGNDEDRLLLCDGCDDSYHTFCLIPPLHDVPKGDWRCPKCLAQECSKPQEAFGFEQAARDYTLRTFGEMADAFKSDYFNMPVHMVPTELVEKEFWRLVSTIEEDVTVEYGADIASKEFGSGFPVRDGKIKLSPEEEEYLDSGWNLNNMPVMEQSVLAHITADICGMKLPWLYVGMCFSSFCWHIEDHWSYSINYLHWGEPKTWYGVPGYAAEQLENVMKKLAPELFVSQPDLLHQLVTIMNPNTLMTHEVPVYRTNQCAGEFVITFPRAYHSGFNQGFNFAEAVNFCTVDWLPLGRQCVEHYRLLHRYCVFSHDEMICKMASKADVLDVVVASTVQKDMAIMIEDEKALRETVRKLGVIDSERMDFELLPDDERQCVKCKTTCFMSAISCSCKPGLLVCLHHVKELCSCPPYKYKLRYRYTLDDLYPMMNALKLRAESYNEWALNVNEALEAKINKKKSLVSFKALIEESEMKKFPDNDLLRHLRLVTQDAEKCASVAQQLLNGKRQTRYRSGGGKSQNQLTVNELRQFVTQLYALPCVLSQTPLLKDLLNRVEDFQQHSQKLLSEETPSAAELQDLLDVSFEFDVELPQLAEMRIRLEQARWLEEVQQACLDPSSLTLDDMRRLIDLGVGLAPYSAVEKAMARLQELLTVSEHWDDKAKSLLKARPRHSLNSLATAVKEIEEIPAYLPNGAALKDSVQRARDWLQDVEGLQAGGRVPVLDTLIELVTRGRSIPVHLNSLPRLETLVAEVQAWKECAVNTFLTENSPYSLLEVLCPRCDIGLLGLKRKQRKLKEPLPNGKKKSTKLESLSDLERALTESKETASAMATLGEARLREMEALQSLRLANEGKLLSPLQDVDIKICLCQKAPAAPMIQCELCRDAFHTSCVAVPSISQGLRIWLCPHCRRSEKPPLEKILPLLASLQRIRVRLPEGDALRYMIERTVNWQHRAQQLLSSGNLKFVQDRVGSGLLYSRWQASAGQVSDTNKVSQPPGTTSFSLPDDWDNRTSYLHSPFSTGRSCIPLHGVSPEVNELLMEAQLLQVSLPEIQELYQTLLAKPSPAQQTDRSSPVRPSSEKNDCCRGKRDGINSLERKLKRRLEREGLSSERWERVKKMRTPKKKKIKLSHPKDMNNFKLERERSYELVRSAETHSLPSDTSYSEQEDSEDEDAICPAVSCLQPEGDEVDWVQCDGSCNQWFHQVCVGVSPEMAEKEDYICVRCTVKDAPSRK
Sequence of Single-stranded DNA cytosine deaminase (Homo sapiens) (Q9GZX7 whole entry, looked up): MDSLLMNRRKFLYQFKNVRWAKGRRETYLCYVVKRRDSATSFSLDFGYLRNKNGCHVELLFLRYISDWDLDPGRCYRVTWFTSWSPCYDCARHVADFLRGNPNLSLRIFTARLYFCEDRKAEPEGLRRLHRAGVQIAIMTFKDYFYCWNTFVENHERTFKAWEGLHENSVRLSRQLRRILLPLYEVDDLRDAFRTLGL
Sequence of Calcium and integrin-binding protein 1 (Homo sapiens) (Q99828 whole entry, looked up): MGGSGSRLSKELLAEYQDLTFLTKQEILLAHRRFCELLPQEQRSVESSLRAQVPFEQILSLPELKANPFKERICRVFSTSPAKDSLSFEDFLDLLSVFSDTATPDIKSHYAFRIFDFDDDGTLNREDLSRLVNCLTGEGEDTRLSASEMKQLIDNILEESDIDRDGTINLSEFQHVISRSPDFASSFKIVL
Sequence of Protein phosphatase 1D (Homo sapiens) (O15297 whole entry, looked up): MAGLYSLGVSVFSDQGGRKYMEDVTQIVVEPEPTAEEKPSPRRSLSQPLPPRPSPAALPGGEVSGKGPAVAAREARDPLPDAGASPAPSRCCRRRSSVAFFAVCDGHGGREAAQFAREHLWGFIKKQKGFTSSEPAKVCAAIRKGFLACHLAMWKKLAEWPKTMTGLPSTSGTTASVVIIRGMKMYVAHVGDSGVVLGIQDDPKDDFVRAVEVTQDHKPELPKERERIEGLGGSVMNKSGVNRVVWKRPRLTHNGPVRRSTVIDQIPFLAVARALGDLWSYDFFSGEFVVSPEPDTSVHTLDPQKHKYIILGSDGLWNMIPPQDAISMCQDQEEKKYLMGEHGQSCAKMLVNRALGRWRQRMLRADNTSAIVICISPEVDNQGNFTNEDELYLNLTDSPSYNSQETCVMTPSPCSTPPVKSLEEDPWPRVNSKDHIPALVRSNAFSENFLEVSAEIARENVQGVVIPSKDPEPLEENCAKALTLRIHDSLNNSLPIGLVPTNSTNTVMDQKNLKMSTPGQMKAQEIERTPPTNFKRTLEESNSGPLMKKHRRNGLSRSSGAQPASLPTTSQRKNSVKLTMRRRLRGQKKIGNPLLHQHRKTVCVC

CC(C(=O)O)c1ccc(/C=C2\CCCCC2=O)cc1 (stereo not given)
outcome [1]: inactive
Potency [2]: inactive
Potency [3]: inactive
outcome [4]: inactive
outcome [5]: inactive
Potency [6]: inactive

CCN1CCN(c2cc(-c3ccc(F)cc3)c3c(n2)CCCCCC3)CC1
outcome [1]: inactive
Potency [2]: inactive
Potency [3]: inactive
outcome [4]: inactive
outcome [5]: inactive
Potency [6]: inactive

COc1cc(C(=O)OC(COCCC(C)C)CN2CCOCC2)cc(OC)c1OC (stereo not given)
outcome [1]: inactive
Potency [2]: inactive
Potency [3]: inactive
outcome [4]: inactive
outcome [5]: inactive
Potency [6]: inactive

O=C(CCCCCCCCC#CI)Oc1ccccc1
outcome [1]: inactive
Potency [2]: inactive
Potency [3]: inactive
outcome [4]: inactive
outcome [5]: inactive
Potency [6]: inactive

CCOC(=O)Cn1cccc1-c1nc(-c2ccc(OC)cc2)c(-c2ccc(OC)cc2)s1
outcome [1]: inactive
Potency [7]: 11.1 µM (active)
Potency [8]: inactive
Potency [9]: 0.398 µM (active)
outcome [10]: inactive
Potency [2]: inactive
Potency [3]: inactive
outcome [4]: inactive
Potency [6]: inactive

COC(=O)C1=CO[C@@H](O)[C@@H]2C(CO)=CC[C@H]12
outcome [1]: inactive
outcome [11]: inactive
Potency [12]: inactive
outcome [13]: inactive
outcome [14]: inactive
outcome [15]: inactive
outcome [5]: inactive
outcome [16]: inactive
Potency [6]: inactive

CCOC(=O)c1ccc(OCCN2C[C@H](O)[C@@H](O)[C@H](O)[C@H]2CO)cc1
outcome [1]: inactive
Potency [2]: inactive
Potency [3]: inactive
outcome [4]: inactive
outcome [5]: inactive
Potency [6]: inactive

CCCCNc1ccc(C(=O)OCCN(CC)CC)cc1
outcome [1]: inactive
Potency [2]: inactive
Potency [3]: inactive
outcome [4]: inactive
outcome [5]: inactive
Potency [6]: inactive

CO/N=C(/C(=O)N[C@@H]1C(=O)N2C(C(=O)O)=C(Cn3nnc(C)n3)CS[C@H]12)c1csc(N)n1
outcome [1]: inactive
Potency [2]: inactive
Potency [3]: inactive
outcome [4]: inactive
outcome [5]: inactive

N[C@@H](Cn1ccc(=O)c(O)c1)C(=O)O
outcome [1]: inactive [at 4.91 µM]
outcome [11]: inactive
Potency [12]: inactive
outcome [13]: inactive
outcome [14]: inactive
outcome [15]: inactive
outcome [5]: inactive
outcome [16]: inactive
activity change, negative = inhibition [6]: 2.21% [at 12.4 µM]

COc1cc(NS(=O)(=O)c2ccc(N)cc2)nc(C)n1
outcome [1]: inactive
Potency [2]: inactive
Potency [3]: inactive
outcome [4]: inactive
outcome [5]: inactive
Potency [6]: inactive

O=[N+]([O-])c1nccn1CO[C@@H](CO)[C@H](O)CO
outcome [1]: inactive
Potency [2]: inactive
Potency [3]: inactive
outcome [4]: inactive
outcome [5]: inactive
Potency [6]: inactive

O=C(NN1CCCC1)NS(=O)(=O)c1ccc(Cl)cc1
outcome [1]: inactive
Potency [2]: inactive
Potency [3]: inactive
outcome [4]: inactive
outcome [5]: inactive
Potency [6]: inactive

O=[N+]([O-])c1ccc(-c2nc(-c3ccc(F)cc3)c(-c3ccncc3)[nH]2)cc1
outcome [1]: inactive
outcome [11]: inactive
Potency [17]: 4.66 µM (active)
outcome [13]: inactive
outcome [14]: inactive
outcome [15]: inactive
outcome [5]: inactive
outcome [16]: inactive
Potency [6]: inactive

C[N+]1(CC2COC(c3ccccc3)(c3ccccc3)O2)CCCCC1 (stereo not given)
outcome [1]: inactive [at 33.1 µM]
Potency [2]: inactive
Potency [3]: inactive
outcome [4]: inactive
outcome [5]: inactive
Potency [6]: inactive

Nc1c(NC/C=C\COc2cc(CN3CCCCC3)ccn2)c(=O)c1=O
outcome [1]: inactive
Potency [2]: inactive
Potency [3]: inactive
outcome [4]: inactive
outcome [5]: inactive
Potency [6]: inactive

CN1[C@@H]2CC[C@H]1CC(NC(=O)n1c(=O)[nH]c3ccccc31)C2 (stereo not given in full)
outcome [1]: inactive
Potency [2]: inactive
Potency [3]: inactive
outcome [4]: inactive
outcome [5]: inactive
Potency [6]: inactive

C[C@H](CN1CCCC1)C(=O)c1ccc(C(F)(F)F)cc1
outcome [1]: inactive
Potency [2]: inactive
Potency [3]: inactive
outcome [4]: inactive
outcome [5]: inactive
Potency [6]: inactive

Cc1nn(-c2ccccc2)c(C)c1/C=N/N1CCN(Cc2ccccc2)CC1
outcome [1]: inactive
outcome [11]: inactive
Potency [12]: inactive
outcome [13]: inactive
outcome [14]: inactive
outcome [15]: inactive
outcome [5]: inactive
outcome [16]: inactive
Potency [6]: inactive

CCN1C(=O)c2ccccc2C1Nc1ccc(OCCN2CCCCC2)cc1 (stereo not given)
outcome [1]: inactive
Potency [2]: inactive
Potency [3]: inactive
outcome [4]: inactive
outcome [5]: inactive
Potency [6]: inactive

CN(C)C(=O)CNC(=O)Cc1ccccc1
outcome [1]: inactive
Potency [2]: inactive
Potency [3]: inactive
outcome [4]: inactive
outcome [5]: inactive
Potency [6]: inactive

CN(C)c1cc2c(Nc3ccc4c(cnn4Cc4ccccc4)c3)ncnc2cn1
outcome [1]: inactive
outcome [11]: inactive
Potency [12]: inactive
outcome [13]: inactive
outcome [14]: inactive
outcome [15]: inactive
outcome [16]: inactive

Clc1ccc2c(c1)N=C(N1CCNCC1)c1ccccc1N2
outcome [1]: inactive
outcome [11]: inactive
Potency [12]: inactive
outcome [13]: inactive
outcome [14]: inactive
outcome [15]: inactive
outcome [5]: inactive
outcome [16]: inactive
Potency [6]: inactive

CCC(C(=O)NC(=O)NC(C)=O)c1ccccc1 (stereo not given)
outcome [1]: inactive
Potency [2]: inactive
Potency [3]: inactive
outcome [4]: inactive
outcome [5]: inactive
Potency [6]: inactive

CCNC(=O)NCCCOc1cccc(CN2CCCCC2)c1
outcome [1]: inactive
Potency [2]: inactive
Potency [3]: inactive
outcome [4]: inactive
outcome [5]: inactive
Potency [6]: inactive

CC1c2ccccc2CN1NC(=O)c1ccc(Cl)c(S(N)(=O)=O)c1 (stereo not given)
outcome [1]: inactive
Potency [2]: inactive
Potency [18]: inactive
Potency [3]: inactive
outcome [4]: inactive
outcome [5]: inactive
Potency [6]: inactive
